From PubChem BioAssay AID1159580 (chemical genetic matrix, 2015)
Hit rate of the full screen: of about 5,500 compounds, about 2,000 (36%) were called active. Another 18% or so got no clear call; they are omitted. Cut-off read from the data, not from the text of the source: active = normalized growth mostly below about 0.91 (no sharp cut-off); inconclusive = no clear call, values can overlap the other calls; inactive = mostly above about 0.92. Some of the results follow.

Assay: chemical genetic growth profiling, strain panel (AID 1159580);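 note: tested at 20 µM; growth read once vehicle control cultures reached saturation at 30 °C; 1 = growth at the plate median or of vehicle wells; lower values mean less growth of the strain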
Details: growth OD
[1] = S. cerevisiae deletion strains, locus YDL101C, strain DUN1, active compounds read low
[2] = S. cerevisiae deletion strains, locus YHR030C, strain SLT2, active compounds read low

Measured: normalized growth

N#C/C(=N/Nc1ccccc1Cl)S(=O)(=O)c1ccc(Cl)cc1
inactive: S. cerevisiae deletion strains, locus YAR019C, strain CDC15, active compounds read low 0.976 | S. cerevisiae deletion strains, locus YBL105C, strain PKC1, active compounds read low 0.97 | S. cerevisiae deletion strains, locus YBR135W, strain CKS1, active compounds read low 0.964 | S. cerevisiae deletion strains, locus YBR136W, strain MEC1, active compounds read low 0.968 | S. cerevisiae deletion strains, locus YBR160W, strain CDC28, active compounds read low 0.969 | S. cerevisiae deletion strains, locus YDL017W, strain CDC7, active compounds read low 0.976 | S. cerevisiae deletion strains, locus YDL028C, strain MPS1, active compounds read low 0.975 | [1] 0.978 | S. cerevisiae deletion strains, locus YDL108W, strain KIN28, active compounds read low 0.977 | S. cerevisiae deletion strains, locus YDL132W, strain cdc53, active compounds read low 0.971 | S. cerevisiae deletion strains, locus YDL214C, strain PRR2, active compounds read low 0.889 | S. cerevisiae deletion strains, locus YDR052C, strain DBF4, active compounds read low 0.966 | S. cerevisiae deletion strains, locus YDR054C, strain cdc34, active compounds read low 0.966 | S. cerevisiae deletion strains, locus YDR226W, strain ADK1, active compounds read low 0.974 | S. cerevisiae deletion strains, locus YDR477W, strain SNF1, active compounds read low 0.889 | S. cerevisiae deletion strains, locus YER123W, strain YCK3, active compounds read low 0.882 | S. cerevisiae deletion strains, locus YER133W, strain GLC7, active compounds read low 0.909 | S. cerevisiae deletion strains, locus YFL009W, strain cdc4, active compounds read low 0.968 | S. cerevisiae deletion strains, locus YFL029C, strain CAK1, active compounds read low 0.969 | S. cerevisiae deletion strains, locus YFR003C, strain YPI1, active compounds read low 0.973 | S. cerevisiae deletion strains, locus YFR019W, strain FAB1, active compounds read low 0.859 | S. cerevisiae deletion strains, locus YFR028C, strain CDC14, active compounds read low 0.95 | S. cerevisiae deletion strains, locus YGR040W, strain KSS1, active compounds read low 0.889 | S. cerevisiae deletion strains, locus YGR052W, strain FMP48, active compounds read low 0.869 | S. cerevisiae deletion strains, locus YGR092W, strain DBF2, active compounds read low 0.715 | [2] 0.916 | S. cerevisiae deletion strains, locus YHR079C, strain IRE1, active compounds read low 0.955 | S. cerevisiae deletion strains, locus YHR082C, strain KSP1, active compounds read low 0.918 | S. cerevisiae deletion strains, locus YHR205W, strain SCH9, active compounds read low 0.866 | S. cerevisiae deletion strains, locus YIL147C, strain SLN1, active compounds read low 0.968 | S. cerevisiae deletion strains, locus YJL095W, strain BCK1, active compounds read low 0.852 | S. cerevisiae deletion strains, locus YJL128C, strain PBS2, active compounds read low 0.944 | S. cerevisiae deletion strains, locus YJL157C, strain FAR1, active compounds read low 0.909 | S. cerevisiae deletion strains, locus YJR016C, strain ILV3, active compounds read low 0.974 | S. cerevisiae deletion strains, locus YJR066W, strain TOR1 (second series), active compounds read low 0.877 | S. cerevisiae deletion strains, locus YJR066W, strain TOR1, active compounds read low 0.962 | S. cerevisiae deletion strains, locus YKL048C, strain ELM1, active compounds read low 0.886 | S. cerevisiae deletion strains, locus YKL067W, strain YNK1, active compounds read low 0.911 | S. cerevisiae deletion strains, locus YKL101W, strain HSL1, active compounds read low 0.835 | S. cerevisiae deletion strains, locus YKL193C, strain SDS22, active compounds read low 0.976 | S. cerevisiae deletion strains, locus YKL203C, strain TOR2, active compounds read low 0.943 | S. cerevisiae deletion strains, locus YLR113W, strain HOG1, active compounds read low 0.877 | S. cerevisiae deletion strains, locus YLR133W, strain CKI1, active compounds read low 0.847 | S. cerevisiae deletion strains, locus YLR403W, strain SFP1, active compounds read low 0.811 | S. cerevisiae deletion strains, locus YML070W, strain DAK1, active compounds read low 0.883 | S. cerevisiae deletion strains, locus YMR001C, strain CDC5, active compounds read low 0.969 | S. cerevisiae deletion strains, locus YMR205C, strain PFK2 (second series), active compounds read low 0.918 | S. cerevisiae deletion strains, locus YMR277W, strain FCP1, active compounds read low 0.973 | S. cerevisiae deletion strains, locus YNL006W, strain LST8, active compounds read low 0.979 | S. cerevisiae deletion strains, locus YNL020C, strain ARK1, active compounds read low 0.828 | S. cerevisiae deletion strains, locus YNL161W, strain CBK1, active compounds read low 0.971 | S. cerevisiae deletion strains, locus YNL183C, strain NPR1, active compounds read low 0.94 | S. cerevisiae deletion strains, locus YNL207W, strain RIO2, active compounds read low 0.954 | S. cerevisiae deletion strains, locus YNL222W, strain SSU72, active compounds read low 0.977 | S. cerevisiae deletion strains, locus YNL307C, strain MCK1 (second series), active compounds read low 0.787 | S. cerevisiae deletion strains, locus YOL078W, strain AVO1, active compounds read low 0.968 | S. cerevisiae deletion strains, locus YOL136C, strain PFK27, active compounds read low 0.832 | S. cerevisiae deletion strains, locus YOR061W, strain CKA2, active compounds read low 0.851 | S. cerevisiae deletion strains, locus YOR119C, strain RIO1, active compounds read low 0.957 | S. cerevisiae deletion strains, locus YOR231W, strain MKK1, active compounds read low 0.895 | S. cerevisiae deletion strains, locus YOR329C, strain SCD5, active compounds read low 0.979 | S. cerevisiae deletion strains, locus YPL031C, strain PHO85, active compounds read low 0.856 | S. cerevisiae deletion strains, locus YPL153C, strain RAD53, active compounds read low 0.889 | S. cerevisiae deletion strains, locus YPL204W, strain HRR25, active compounds read low 0.814 | S. cerevisiae deletion strains, locus YPL209C, strain IPL1, active compounds read low 0.975 | S. cerevisiae deletion strains, locus YPL256C, strain CLN2, active compounds read low 0.939 | S. cerevisiae deletion strains, locus YPR025C, strain CCL1, active compounds read low 0.978 | S. cerevisiae deletion strains, locus YPR106W, strain ISR1, active compounds read low 0.966 | S. cerevisiae deletion strains, locus YPR111W, strain DBF20, active compounds read low 0.961 | S. cerevisiae deletion strains, strain NNK1, active compounds read low 0.952 | S. cerevisiae deletion strains, strain TSCII, active compounds read low 0.956

CC(=O)OCc1ccc(/C=C(\C#N)S(=O)(=O)c2ccc(Cl)cc2)o1
inactive: S. cerevisiae deletion strains, locus YAL013W, strain DEP1, active compounds read low 1.01 | S. cerevisiae deletion strains, locus YBR229C, strain ROT2, active compounds read low 1.01 | [1] 1.01 | S. cerevisiae deletion strains, locus YDR150W, strain NUM1, active compounds read low 1.06 | S. cerevisiae deletion strains, locus YEL061C, strain CIN8, active compounds read low 1 | S. cerevisiae deletion strains, locus YGR078C, strain PAC10, active compounds read low 1.01 | [2] 0.923 | S. cerevisiae deletion strains, locus YHR087W, strain rtc3, active compounds read low 0.983 | S. cerevisiae deletion strains, locus YJR043C, strain POL32, active compounds read low 1.04 | S. cerevisiae deletion strains, locus YJR075W, strain HOC1, active compounds read low 0.956 | S. cerevisiae deletion strains, locus YKL190W, strain CNB1, active compounds read low 1.02 | S. cerevisiae deletion strains, locus YLR039C, strain RIC1, active compounds read low 0.992 | S. cerevisiae deletion strains, locus YLR058C, strain SHM2 (second series), active compounds read low 0.996 | S. cerevisiae deletion strains, locus YLR085C, strain ARP6, active compounds read low 0.923 | S. cerevisiae deletion strains, locus YLR262C, strain YPT6, active compounds read low 1.01 | S. cerevisiae deletion strains, locus YML094W, strain GIM5, active compounds read low 0.993 | S. cerevisiae deletion strains, locus YMR219W, strain ESC1, active compounds read low 0.993 | S. cerevisiae deletion strains, locus YMR263W, strain SAP30, active compounds read low 1.06 | S. cerevisiae deletion strains, locus YMR307W, strain GAS1, active compounds read low 0.869 | S. cerevisiae deletion strains, locus YNL153C, strain GIM3, active compounds read low 1.03 | S. cerevisiae deletion strains, locus YNL298W, strain CLA4 (second series), active compounds read low 1.01 | S. cerevisiae deletion strains, locus YNL322C, strain KRE1, active compounds read low 0.985 | S. cerevisiae deletion strains, locus YNR030W, strain Alg12, active compounds read low 0.985 | S. cerevisiae deletion strains, locus YPL055C, strain LGE1, active compounds read low 1.13 | S. cerevisiae deletion strains, locus YPL241C, strain CIN2, active compounds read low 0.98 | S. cerevisiae deletion strains, locus YPR135W, strain CTF4, active compounds read low 0.966 | S. cerevisiae strains, strain wild type, active compounds read low 1.02
